Screens as filed in PubChem BioAssay.
Most compounds without a hit are left out; they make up all but 3.9% or so of the library.
PHOSPHO1 block: inhibitors of human PHOSPHO1 phosphatase. Q8TCT1. 290,000 tested, 1.1% active. AID 1565. inhibition, % at 13.3 µM. recombinant PHOSPHO1, absorbance phosphatase assay; in the data active means inhibition above about 60%
Target sequence (Q8TCT1 whole entry, looked up): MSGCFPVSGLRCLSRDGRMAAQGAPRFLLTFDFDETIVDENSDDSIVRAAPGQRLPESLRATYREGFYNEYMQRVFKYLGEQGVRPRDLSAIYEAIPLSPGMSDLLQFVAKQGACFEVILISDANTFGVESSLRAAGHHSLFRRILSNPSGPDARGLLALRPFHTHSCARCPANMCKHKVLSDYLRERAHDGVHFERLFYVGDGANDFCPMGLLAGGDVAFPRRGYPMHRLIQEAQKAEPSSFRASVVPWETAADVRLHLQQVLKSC
Platelet DG rel: platelet dense granule release activity; AID 1663; 300,000 tested, 0.22% active; human platelet-rich plasma, SFLLRN dense granule ATP release, luminescence; inhibition, %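 (compounds screened at 7.5 µM in platelet-rich plasma)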;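 active means mean replicate score, as percent of positive control, at or above 50; inconclusive means mean below 50 but at least one replicate at or above 50; inactive means mean and every replicate below 50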
WT yeast gro inh: growth inhibition of WT yeast, mitochondrial fusion screen. mitochondrial fusion phenotypic screen, WT strain. inhibition, % at 10 µM. 190,000 tested, 2.1% active. AID 1362; in the data active means inhibition above about 58%; tested in S. cerevisiae
SKKanGAS inh: inhibitors of SKKanGAS S. pyogenes growth in kanamycin (SK-promoter or general growth effect); BacTiter-Glo, 6 h; inhibition, % at 7.5 µM; 300,000 tested, 1.3% active;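 active means mean replicate score, as percent of positive control median, at least 50; inconclusive means mean below 50 but one replicate at or above 50; inactive means mean and every replicate below 50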;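 further: strain carries kanamycin resistance gene driven by streptokinase promoter and grows in 40 µg/ml kanamycin; loss of luminescence reflects streptokinase promoter inhibition or plain growth inhibition; 0% = median of DMSO wells and 100% = positive control at its reference dose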
TPT1 inh: blocks Candida albicans tRNA 2'-phosphotransferase. recombinant caTPT1, FP RNA substrate dephosphorylation. inhibition, % at 5 µM. 300,000 tested, 0.81% active. AID 1962;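 active means inhibition above the mean of all tested compounds plus 3 SD, set per screening campaign, cut at about 24% in these data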;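 further: plate controls were DMSO alone for no effect and ferristatin control at 100 nM for full effect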
Rtt109 Vps75: blocks Candida albicans Rtt109/Vps75 acetyltransferase activity; Q5AAJ8; purified Rtt109/Vps75, ThioGlo CoA-SH fluorescence, 4 h; inhibition, % at 34.9 µM; 330,000 tested, 0.16% active; AID 540336;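 active means inhibition of at least 50% in every replicate; inconclusive means best replicate reaches 50% inhibition but some replicates fall short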
Target sequence (Q5AAJ8 whole entry, looked up): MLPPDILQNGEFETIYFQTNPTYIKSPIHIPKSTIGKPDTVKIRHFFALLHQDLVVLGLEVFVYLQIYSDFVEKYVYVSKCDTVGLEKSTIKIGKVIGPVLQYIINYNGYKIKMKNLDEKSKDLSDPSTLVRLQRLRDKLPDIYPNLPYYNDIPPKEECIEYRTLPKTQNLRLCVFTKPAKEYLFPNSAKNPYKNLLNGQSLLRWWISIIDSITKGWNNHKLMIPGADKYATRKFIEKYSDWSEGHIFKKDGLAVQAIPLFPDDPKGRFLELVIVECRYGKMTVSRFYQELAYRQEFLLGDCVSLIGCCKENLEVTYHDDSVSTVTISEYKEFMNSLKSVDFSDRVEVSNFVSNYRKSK
The depositor's hits bear a star; ? = inconclusive; / = no result given.

SMILES	PHOSPHO1 block	Platelet DG rel	WT yeast gro inh	SKKanGAS inh	TPT1 inh	Rtt109 Vps75
CNc1nc(SCc2ccc(C)cc2)nc2c1CCCC2	22	2	67*	3	12	-1
CC(=O)Nc1cccc(Oc2ncnc3scc(-c4ccc(C(C)C)cc4)c23)c1	-4	3	72*	16	6	12
CCCc1cc(=O)n2[nH]cnc2n1	61*	-4	-11	-13	-5	20
O=C(COc1ccccc1F)OCC(=O)c1ccc([N+](=O)[O-])cc1	/	/	/	/	/	2
O=C(NC(=S)Nc1ccccc1O)c1ccc(-c2ccc(Cl)cc2)o1	16	-2	5	53*	3	6
COc1ccc(CCNC(=O)c2ccc(Cl)c(S(=O)(=O)N3CCCC3)c2)cc1	/	/	/	/	/	1
Cc1cc(C)c(S(=O)(=O)Cc2ccccc2)c(OC(C)C)n1	/	/	/	4	1	0
CN(CC(=O)Nc1ccc(F)cc1)C(=O)COc1ccccc1Cc1ccccc1	/	-3	/	4	-1	51*
Cc1ccc(CCCOC(=O)C[N+]2(C)CCOCC2)cc1	89*	/	-8	2	-4	8
CCCCCCCCC[n+]1cccc2c3ccccc3ccc21	-3	87*	54	12	-3	8
Clc1ccc(-c2ccnc3nc(N4CCOCC4)nn23)c(Cl)c1	/	/	/	/	/	0
CN1C(=O)C(=O)/C(=C(/O)c2ccc(Br)cc2)C1c1ccccc1F (stereo not drawn)	14	5	/	0	-1	2
COc1ccc(S(=O)(=O)C(C#N)c2nc3ccccc3nc2N2CCCCC2)cc1 (stereo not drawn)	100*	-1	21	14	-38	-9
CC(NC(=S)NCc1ccc(F)cc1)C12CC3CC(CC(C3)C1)C2 (stereo not drawn)	52	-1	77*	?	-3	-4
CCc1nnc(NC(=O)c2ccc(S(=O)(=O)N(C)c3ccccc3)cc2)o1	-13	0	18	52*	-1	-9
N#Cc1ccc(-c2ccc(F)cc2)nc1SCC(=O)Nc1sc2c(c1C#N)CCC2	31	-1	7	-2	26*	-5
COc1ccc(Oc2nc(C(F)(F)F)nc3ccccc23)cc1	-8	-2	-20	52*	0	-1
CC(C)CN(C(=O)CCNC(=O)c1ccccc1Cl)C1CCS(=O)(=O)C1 (stereo not drawn)	/	/	/	/	/	7
Cc1ccc(-c2csc3ncnc(SCc4ccc(C(=O)O)cc4)c23)cc1	20	6	59*	19	-1	19
COCC(C)NC(=O)COc1ccc(Cl)cc1Cl (stereo not drawn)	8	-6	-6	5	1	-10
Cc1cccc(N=Nc2c(C)nn(-c3ccccc3)c2N)c1C	-5	-1	83*	57*	-3	2
Cc1ccc(C)c(-c2nnc(NC(=O)CCS(=O)(=O)c3ccccc3)o2)c1	/	0	/	51*	0	-6
Cc1cc(C)n(-c2nc3sc4c(c3c(=O)[nH]2)CCCC4)n1	7	1	73*	93*	-5	/
COc1ccc(Nc2nc(N)nc(CSc3nc(C)cc(C)n3)n2)cc1	60*	11	-12	/	0	31
CC(C)(C)c1ccc(C(=O)CCCSC2=C(C#N)C(c3ccco3)C3=C(CCCC3=O)N2)cc1 (stereo not drawn)	71*	/	-10	/	2	5
SMILES	PHOSPHO1 block	Platelet DG rel	WT yeast gro inh	SKKanGAS inh	TPT1 inh	Rtt109 Vps75
CCN1CCN(c2nc3sc4c(c3c3ncnn23)CC(C)CC4)CC1 (stereo not drawn)	16	3	-15	11	-2	25
CCN1CCc2c(sc(NC(=O)c3ccc(C(=O)c4ccccc4)cc3)c2C(N)=O)C1	48	-8	/	3	11	-2
Cc1cc(C)c(C#N)c(N2CCN(CCOc3ccc(Cl)cc3)CC2)n1	2	8	65*	-2	-3	1
CC(=O)C1=C(O)C(=O)N(c2ccccn2)C1c1cccc(F)c1 (stereo not drawn)	33	3	/	-4	-1	2
C=CCc1cc(Cl)ccc1OCCOCCNC(C)(C)C	63*	0	12	-1	-2	/
Oc1ccc(/C=C/c2nc(-c3ccccc3O)n(-c3ccccc3)n2)cc1	-5	-4	79*	38	3	9
O=C(Nc1ccc(C(F)(F)F)cc1)c1ccccc1	/	/	/	/	/	-2
O=Cc1cc2ccccc2nc1SCc1ccc(Cl)cc1	18	-7	19	51*	2	5
O=C1/C(=C/c2ccco2)CCc2ccccc21	-2	10	4	6	6	3
COC(=O)c1ccc(/C=C/c2ccc3cccc(OC)c3n2)cc1	1	23	6	?	2	-2
CN1C[C@@H]2[C@@H]3C(=O)N(C)C(=O)[C@@H]3[C@](C)(C1=O)N2C(=O)c1ccc(F)cc1	/	/	/	/	/	2
CN1C(=O)/C(=C\c2ccccc2)Sc2ccc(C(=O)N3CCN(c4ccccn4)CC3)cc21	36	/	52	/	/	/
Cc1ccc(SCC(=O)Nc2ccc3c(c2)C(=O)N(C)C3=O)cc1	31	-4	/	2	-2	2
CC1=C(C#N)C(NC(=O)c2ccc(Cl)cc2)(C(F)(F)F)C(=O)N1 (stereo not drawn)	8	19	-5	4	-2	6
CN1CCN(C(=O)OCCOCCOC(=O)N2CCN(C)CC2)CC1	/	/	/	/	/	-12
CCN(Cc1ccccc1)C(=O)COC(=O)[C@@H]1CCCN1C(=O)c1cccs1	/	/	/	/	/	4
CCn1c(=O)c(CCC(=O)N2CCN(c3ccccn3)CC2)c(C)c2c(C)nn(-c3cccc(C)c3)c21	24	2	/	49	0	3
COCCCNC(=S)N/N=C/c1cccc(OC)c1O	3	/	/	1	-3	/
COn1c(-c2ccc(Cl)cc2)nc2ncccc21	24	-2	/	-4	0	/
O=C1c2cccc3cccc(c23)C(=O)N1CCCN1CCN(c2ccc(F)cc2)CC1	22	3	60*	5	-1	6
O=C(CN1CCN(C(C(=O)Nc2ccc(Cl)cc2C(F)(F)F)c2ccccc2)CC1)NC1CC1 (stereo not drawn)	/	/	/	/	/	3
CCOC(=O)C1CCCN(C(=O)Cn2nc(C)c3c(C)n(-c4ccccc4)nc3c2=O)C1 (stereo not drawn)	24	2	/	1	-1	4
